Inconclusive results are not listed. Activity calls are given as the source filed them. Unless noted, calls come from the whole dose curve; as a rule, active = well fitted curve in the direction sought with a large enough effect in the repeat runs; inconclusive = weak or mixed curves; inactive = no such curve, though single readings can be large; an effect the other way counts as inactive or inconclusive.
Assays:
[1] = biological target: Androgen receptor (Homo sapiens) (UniProt P10275); assay: qHTS assay to identify small molecule antagonists of the androgen receptor (AR) signaling pathway using the MDA cell line in the presence of 0.5 nM R1881 (AID 1259243); note: nearly all actives have a fitted effect of over 50% in size
Sequence of Androgen receptor (Homo sapiens) (P10275 whole entry, looked up): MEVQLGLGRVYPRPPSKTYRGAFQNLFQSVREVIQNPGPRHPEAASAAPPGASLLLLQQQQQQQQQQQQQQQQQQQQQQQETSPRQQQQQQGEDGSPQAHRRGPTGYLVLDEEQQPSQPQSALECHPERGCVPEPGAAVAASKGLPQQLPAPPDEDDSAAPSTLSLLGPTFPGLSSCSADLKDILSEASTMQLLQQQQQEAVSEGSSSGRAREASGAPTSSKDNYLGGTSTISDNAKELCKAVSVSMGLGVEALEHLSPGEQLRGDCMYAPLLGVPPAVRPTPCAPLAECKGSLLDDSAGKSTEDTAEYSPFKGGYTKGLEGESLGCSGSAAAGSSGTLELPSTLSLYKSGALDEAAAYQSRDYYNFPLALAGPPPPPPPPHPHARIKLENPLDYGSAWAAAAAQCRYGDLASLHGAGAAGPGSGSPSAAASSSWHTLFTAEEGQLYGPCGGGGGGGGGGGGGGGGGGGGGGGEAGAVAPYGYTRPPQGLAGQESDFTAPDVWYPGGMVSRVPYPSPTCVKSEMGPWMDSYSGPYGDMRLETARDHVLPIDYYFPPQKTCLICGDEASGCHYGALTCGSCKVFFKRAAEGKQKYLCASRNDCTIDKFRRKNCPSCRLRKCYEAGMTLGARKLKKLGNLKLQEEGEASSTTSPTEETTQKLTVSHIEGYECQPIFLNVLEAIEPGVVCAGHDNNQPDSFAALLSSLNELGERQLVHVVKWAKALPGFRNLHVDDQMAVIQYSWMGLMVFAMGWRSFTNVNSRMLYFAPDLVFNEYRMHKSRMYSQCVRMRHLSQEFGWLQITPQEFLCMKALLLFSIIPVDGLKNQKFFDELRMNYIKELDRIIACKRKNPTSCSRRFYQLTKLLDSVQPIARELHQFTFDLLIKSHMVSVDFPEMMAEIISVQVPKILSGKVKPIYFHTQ
Procedure, shortened: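 Luminescent reporter readout (ONE-Glo, 30 min, room temperature) after 16 hr co-treatment of MDA-kb2 cells with test compounds and 0.5 nM R1881 final, at 37C without CO2. The MMTV-driven luciferase responds to both AR and GR.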

[2] = qHTS RealTime-Glo MT Cell Viability Assay in HEK293 cells - 0 hour (AID 1224880); note: top concentration of the series differs between compounds; nearly all actives have a fitted effect of over 45% in size
Procedure, shortened: (§1)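 Luminescence, which tracks viable cell number through reduction of the prosubstrate to a NanoLuc substrate, was read over continuous 37 C culture. Cells (600/well) were premixed with reagent and rested 5 h before 23 nL of compound in DMSO was pinned.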

[3] = A CellTox Green Cytotoxicity Assay to monitor cytotoxicity in HEK293 cells - 32 hour (AID 1224881); note: nearly all actives have a fitted effect of over 40% in size
Procedure, shortened: (§2)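 Fluorescence from a DNA-binding dye excluded by viable cells was measured repeatedly in the same HEK293 wells (600 cells/well) during continuous compound exposure at 37 C. Each assay gives one read point: 0, 8, 16, 24, 32 or 40 h.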

[4] = A CellTox Green Cytotoxicity Assay to monitor cytotoxicity in HepG2 cells - 32 hour (AID 1224883); note: nearly all actives have a fitted effect of over 50% in size
Procedure, shortened: (§3)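 Real-time cytotoxicity: fluorescence of a cell-impermeant cyanine dye binding DNA of dead HepG2 cells, measured repeatedly (0–40 h) during compound exposure at 37 C. Cells seeded 600/well with reagent, dosed after 5 h.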

[5] = A CellTox Green Cytotoxicity Assay to monitor cytotoxicity in HEK293 cells - 8 hour (AID 1224884); note: nearly all actives have a fitted effect of over 35% in size
Procedure, shortened: as §2

[6] = qHTS RealTime-Glo MT Cell Viability Assay in HepG2 cells - 16 hour (AID 1224885); note: nearly all actives have a fitted effect of over 50% in size
Procedure, shortened: (§4)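 HepG2 cells were seeded at 600 cells/well together with NanoLuc luciferase and a cell-permeant prosubstrate, preincubated 5 h at 37 C/5% CO2, then pin-dosed with compounds in DMSO. Nonlytic luminescence from viable cells was read at each time point.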

[7] = qHTS RealTime-Glo MT Cell Viability Assay in HEK293 cells - 24 hour (AID 1224886); note: top concentration of the series differs between compounds; nearly all actives have a fitted effect of over 50% in size
Procedure, shortened: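 HEK293 cells were seeded at 600 cells/well together with NanoLuc luciferase and cell-permeant prosubstrate, preincubated 5 h at 37 C/5% CO2, then given compound in DMSO by pintool. Luminescence from viable-cell prosubstrate reduction was read repeatedly over 40 h.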

[8] = qHTS RealTime-Glo MT Cell Viability Assay in HEK293 cells - 8 hour (AID 1224887)
Procedure, shortened: as §1

[9] = A CellTox Green Cytotoxicity Assay to monitor cytotoxicity in HEK293 cells - 16 hour (AID 1224888); note: nearly all actives have a fitted effect of over 35% in size
Procedure, shortened: as §2

[10] = qHTS RealTime-Glo MT Cell Viability Assay in HepG2 cells - 0 hour (AID 1224889); note: nearly all actives have a fitted effect of over 50% in size
Procedure, shortened: as §4

[11] = A CellTox Green Cytotoxicity Assay to monitor cytotoxicity in HepG2 cells - 8 hour (AID 1224890); note: nearly all actives have a fitted effect of over 45% in size
Procedure, shortened: as §3

[12] = qHTS assay to identify small molecule antagonists of the estrogen receptor alpha (ER-alpha) signaling pathway using the BG1 cell line in the presence of 0.1 nM 17-beta-estradiol - cell viability counter screen (AID 1259241); note: nearly all actives have a fitted effect of over 40% in size
Procedure, shortened: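 Viability in VM7Luc4E2 cells after 22 hr compound exposure under 0.1 nM 17beta-estradiol stimulation, by CellTiter-Fluor.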

[13] = qHTS assay to identify small molecule antagonists of the androgen receptor (AR) signaling pathway using the MDA cell line in the presence of 0.5 nM R1881 - cell viability counter screen (AID 1259242); note: nearly all actives have a fitted effect of over 45% in size
Procedure, shortened: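 Live-cell protease activity was measured by CellTiter-Fluor fluorescence after 30 min. Before that, MDA-kb2 MMTV-luciferase cells had 16 hr at 37C without CO2, exposed to test compounds and 0.5 nM R1881 final.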

[14] = biological target: Estrogen receptor (Homo sapiens) (UniProt P03372); assay: qHTS assay to identify small molecule antagonists of the estrogen receptor alpha (ER-alpha) signaling pathway using the BG1 cell line in the presence of 0.1 nM 17-beta-estradiol (AID 1259244); note: nearly all actives have a fitted effect of over 50% in size
Sequence of Estrogen receptor (Homo sapiens) (P03372 whole entry, looked up): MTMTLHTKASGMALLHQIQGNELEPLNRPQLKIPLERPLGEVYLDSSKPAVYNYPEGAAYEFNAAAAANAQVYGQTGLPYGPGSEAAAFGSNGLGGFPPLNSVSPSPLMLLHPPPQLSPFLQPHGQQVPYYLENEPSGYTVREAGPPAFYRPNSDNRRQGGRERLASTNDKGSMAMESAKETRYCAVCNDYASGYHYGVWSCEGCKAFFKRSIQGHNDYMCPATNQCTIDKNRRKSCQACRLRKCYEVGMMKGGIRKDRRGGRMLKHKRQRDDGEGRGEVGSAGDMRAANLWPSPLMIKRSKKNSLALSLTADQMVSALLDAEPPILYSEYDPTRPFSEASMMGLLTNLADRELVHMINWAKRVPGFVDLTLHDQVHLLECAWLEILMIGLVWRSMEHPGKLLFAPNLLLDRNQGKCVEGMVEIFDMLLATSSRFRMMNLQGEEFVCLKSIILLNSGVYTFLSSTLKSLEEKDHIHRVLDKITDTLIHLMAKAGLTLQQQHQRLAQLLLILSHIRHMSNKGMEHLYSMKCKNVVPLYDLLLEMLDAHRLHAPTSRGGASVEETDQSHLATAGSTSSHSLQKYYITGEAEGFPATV
Procedure, shortened: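 Luciferase luminescence (ONE-Glo, 30 min at room temperature) was read after 22 hr at 37C exposure to compounds plus 17beta-estradiol at 0.1 nM final. Cells were VM7Luc4E2 with endogenous ER-alpha and an ERE-driven luciferase, pre-cultured 5 days in hormone-depleted medium.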

[15] = qHTS assay to identify small molecule HDAC inhibitors (AID 1259364); note: top concentration of the series differs between compounds; nearly all actives have a fitted effect of over 45% in size
Procedure, shortened: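 Luminescence read after 30 min room-temperature HDAC-Glo incubation measures cellular class I/II HDAC activity. Compounds were applied for 2 hr at 37 C to HCT-116 wild-type cells seeded the day before.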

[16] = qHTS assay to identify small molecule HDAC inhibitors - cell viability counter screen (AID 1259365)
Procedure, shortened: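 Cytotoxicity was gauged in wild-type HCT-116 cells after a brief 2hr treatment with DMSO-dissolved compounds at 37C and 5% CO2, using CellTiter-Glo luminescence developed for 30min at room temperature.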

[17] = qHTS assay to identify small molecule agonists of the sonic hedgehog signaling (Shh) pathway - cell viability counter screen (AID 1259366); note: nearly all actives have a fitted effect of over 50% in size
Procedure, shortened: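 Stable Gli1-Luc NIH/3T3 clone, 2,000 cells/well. Compound exposure 24hr at 37C. Read-out: CellTiter-Fluor fluorescence.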

[18] = A CellTox Green Cytotoxicity Assay to monitor cytotoxicity in HepG2 cells - 0 hour (AID 1224882); note: nearly all actives have a fitted effect of over 35% in size
Procedure, shortened: as §3

[19] = qHTS assay to identify small molecule phospholipidosis (PLD) inducers (AID 1259344; active = well fitted curve in the direction sought with a large enough effect; an effect the other way counts as inactive or inconclusive)
Procedure, shortened: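 Read-out is LipidTOX Red fluorescence (ex 595/em 615) imaged in HepG2 cells after 24 h compound exposure at 37 C, with Hoechst nuclear counterstain (ex 352/em 461) allowing per-cell normalisation.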

[20] = qHTS assay to identify small molecule antagonists of the sonic hedgehog signaling (Shh) pathway - cell viability counter screen (AID 1259367); note: nearly all actives have a fitted effect of over 55% in size
Procedure, shortened: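 Fluorescence read-out (CellTiter-Fluor, 1 hr at 37C) taken after 23 hr compound treatment of 3T3 Gli1-Luc cells stimulated with conditioned medium. Cells were seeded at 2,000 per well and pre-incubated 4 hr.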

Measured: Potency

c1ccc2c(c1)CCCC2
inactive: [1]

CC(C)(C)C(=O)CCl
inactive: [1]

COc1nc(NC(C)C)nc(NC(C)C)n1
not listed: [1] | [18] | [19] | [20]
inactive: all other assays above

C=CCN=C=S
not listed: [1] | [5] | [20]
inactive: all other assays above

COC(C)(C)CCCC(C)C/C=C/C(C)=C/C(=O)OC(C)C (stereo unspecified)
not listed: [5] | [14]
inactive: all other assays above

O=[N+]([O-])c1ccc(Cl)c(Cl)c1
not listed: [1] | [5] | [19]
inactive: all other assays above

CNCC(O)c1ccc(O)cc1 (stereo unspecified)
not listed: [1] | [18] | [20]
inactive: all other assays above

Nc1ccc([As](=O)(O)O)cc1
not listed: [1] | [18] | [20]
inactive: all other assays above

O=C(O)Cc1ccccc1
not listed: [1] | [5] | [20]
inactive: all other assays above

From PubChem BioAssay (Tox21)
